# PubChem BioAssay (NCI)
# Compounds without any hit were thinned out: in the full panel of roughly 79,000, 15% have a hit. Activity calls are given as the source filed them. Cut-off read from the data, not from the text of the source: active = growth inhibition above about 70%; inactive = the rest.
# Test: NCI Yeast Anticancer Drug Screen. Data for the sgs1 mgt1 strain (AID 161);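 note: 0% = growth of cultures given vehicle only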
# Settings: S. cerevisiae sgs1 mgt1 strain, at 5.0 µM (retest, dose inferred, filed as 0.5), stronger effect = higher value
# Procedure, shortened: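 Read-out: growth inhibition vs vehicle controls. Cells: mutant yeast strain deficient in DNA damage repair.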
row,SMILES,growth inhibition
1,CCCNC(=O)OCc1ccc(NCCN(CC)CC)c2c(=O)c3ccccc3sc12,-4% (inactive)
2,COc1cc(C(c2cc3c(cc2O)OCO3)N2CCCCC2)cc(OC)c1OC (stereo not given),-5% (inactive)
3,Cc1cc2c(cc1Cl)Sc1nnc(C)n1S2(=O)=O,3% (inactive)
4,O=C(Oc1cccc2cccnc12)c1ccccc1,-4% (inactive)
5,CCCCCCN(CCCCCC)CCC(=O)c1ccc2cc(Br)c3ccccc3c2c1,75% (active)
6,Cc1c2cc(Cl)ccc2cc2c1ccc1ccccc12,2% (inactive)
7,O=C1OC(CCCl)(c2ccccc2)CC1CN1CCOCC1 (stereo not given),-2% (inactive)
8,CCOC(=N)CCCSSc1ccc(N=[N+]=[N-])cc1,-5% (inactive)
9,Cc1[nH]c2ccccc2c1/C=C1\C(=O)C2CCC1C2 (stereo not given),-6% (inactive)
10,O=C(O)c1ccc2c3c(ncnc13)-c1ccccc1C2=O,10% (inactive)
11,CCNCCNc1cc(O)c2c(c1O)C(=O)c1ccccc1C2=O,78% (active)
12,Nc1nc(N)c2nc(CNc3ccc(C(=O)NC(CCC(=O)O)C(=O)O)cc3)cnc2n1 (stereo not given),-2% (inactive)
13,COc1ccccc1OC(=O)Oc1ccccc1OC,-1% (inactive)
14,NNC(=O)c1c(SCc2ccccc2)nc2c3ccccc3ccn12,42% (inactive)
15,N#CC1Oc2ccccc2N1C(=O)c1ccccc1 (stereo not given),-3% (inactive)
16,O=C1C2=Cc3ccccc3CCN2c2ccccc21,1% (inactive)
17,Cc1cc([N+](=O)[O-])cc(Cl)c1O,-4% (inactive)
18,Cc1c(Cl)cccc1N=NC(=O)NNc1cccc(Cl)c1C,-1% (inactive)
19,CCC[CH2][Sn]1([CH2]CCC)[O]C(=O)CN=Cc2c(ccc3ccccc23)[O]1,38% (inactive)
20,Oc1ccc(/C=N/NC(=S)Nc2ccccc2)nc1,6% (inactive)

row,SMILES,growth inhibition
1,CN(C)COC(=S)SCN(C)C,99% (active)
2,Cc1cc2cc3c(c(C(=O)O)c2o1)C(=O)c1ccc2ccccc2c1C3,19% (inactive)
3,O=C1CC(=S)NC(=S)N1,-1% (inactive)
4,O=[N+]([O-])c1cc(I)c(O)c(/C=N/NS(=O)(=O)c2ccc(Cl)cc2)c1,-1% (inactive)
5,CCC1CCC(CC)C1=O (stereo not given),0% (inactive)
6,Cc1cc(O)c2c(c1)C(=O)c1c(c(O)cc(O)c1-c1c(O)cc(O)c3c1C(=O)c1cc(C)cc(O)c1C3=O)C2=O,8% (inactive)
7,CCC(=O)Sc1ccccc1C(=O)Nc1ccc(Cl)cc1,12% (inactive)
8,COc1cccc(CC2N(S(=O)(=O)c3ccc(C)cc3)CCC23C(=O)Nc2ccccc23)c1OC (stereo not given),10% (inactive)
9,Cc1occc1C(=S)Nc1ccc(Cl)c(C(=O)OCC(C)C)c1,34% (inactive)
10,CCOC(=O)c1ccc([N+](=O)[O-])o1,3% (inactive)
11,Nc1ccc(S(=O)(=O)O)c2cccc(S(=O)(=O)O)c12,-2% (inactive)
12,Cn1c2ccccc2c2nnc(N/N=C/c3ccccn3)nc21,23% (inactive)
13,C#CC(NCCC(C)CC(C)(C)C)C(C)C (stereo not given),-3% (inactive)
14,C/C(=N/Nc1ccccc1)C(=O)O,11% (inactive)
15,CCCCCCCCCCCCCCOC(=O)C(N)Cc1ccc(O)cc1 (stereo not given),4% (inactive)
16,O=C(Nc1ccc(S(=O)(=O)NC2CCCCC2)cc1)OCc1ccccc1,100% (active)
17,NC1CCCCC1N.O=S(=O)([O-])CCCN1CCN(CCO)CC1.O=S(=O)([O-])CCCN1CCN(CCO)CC1.[Pt+4],12% (inactive)
18,CCCCCCCNc1ccc2c(cc1=O)C(NC(C)=O)CCc1cc(OC)c(OC)c(OC)c1-2 (stereo not given),9% (inactive)
19,Cc1ccc(NC(=O)c2cc3ccccc3c(N=Nc3cc(S(=O)(=O)O)ccc3O)c2O)c(C)c1,56% (inactive)
20,O=C(O)/C(Cl)=C(\Cl)C(=O)Nc1cccc(C(F)(F)F)c1,68% (inactive)

# Same assay, conditions: S. cerevisiae sgs1 mgt1 strain, at 50.0 µM (retest, dose inferred, filed as 5.0), stronger effect = higher value
row,SMILES,growth inhibition
1,CCCNC(=O)OCc1ccc(NCCN(CC)CC)c2c(=O)c3ccccc3sc12,16% (inactive)
2,COc1cc(C(c2cc3c(cc2O)OCO3)N2CCCCC2)cc(OC)c1OC (stereo not given),-33% (inactive)
3,Cc1cc2c(cc1Cl)Sc1nnc(C)n1S2(=O)=O,34% (inactive)
4,O=C(Oc1cccc2cccnc12)c1ccccc1,97% (active)
5,CCCCCCN(CCCCCC)CCC(=O)c1ccc2cc(Br)c3ccccc3c2c1,94% (active)
6,Cc1c2cc(Cl)ccc2cc2c1ccc1ccccc12,14% (inactive)
7,O=C1OC(CCCl)(c2ccccc2)CC1CN1CCOCC1 (stereo not given),75% (active)
8,CCOC(=N)CCCSSc1ccc(N=[N+]=[N-])cc1,97% (active)
9,Cc1[nH]c2ccccc2c1/C=C1\C(=O)C2CCC1C2 (stereo not given),92% (active)
10,O=C(O)c1ccc2c3c(ncnc13)-c1ccccc1C2=O,86% (active)
11,CCNCCNc1cc(O)c2c(c1O)C(=O)c1ccccc1C2=O,98% (active)
12,Nc1nc(N)c2nc(CNc3ccc(C(=O)NC(CCC(=O)O)C(=O)O)cc3)cnc2n1 (stereo not given),-19% (inactive)
13,COc1ccccc1OC(=O)Oc1ccccc1OC,12% (inactive)
14,NNC(=O)c1c(SCc2ccccc2)nc2c3ccccc3ccn12,90% (active)
15,N#CC1Oc2ccccc2N1C(=O)c1ccccc1 (stereo not given),-4% (inactive)
16,O=C1C2=Cc3ccccc3CCN2c2ccccc21,1% (inactive)
17,Cc1cc([N+](=O)[O-])cc(Cl)c1O,87% (active)
18,Cc1c(Cl)cccc1N=NC(=O)NNc1cccc(Cl)c1C,97% (active)
19,CCC[CH2][Sn]1([CH2]CCC)[O]C(=O)CN=Cc2c(ccc3ccccc23)[O]1,38% (inactive)
20,Oc1ccc(/C=N/NC(=S)Nc2ccccc2)nc1,69% (inactive)

row,SMILES,growth inhibition
1,CN(C)COC(=S)SCN(C)C,99% (active)
2,Cc1cc2cc3c(c(C(=O)O)c2o1)C(=O)c1ccc2ccccc2c1C3,99% (active)
3,O=C1CC(=S)NC(=S)N1,-2% (inactive)
4,O=[N+]([O-])c1cc(I)c(O)c(/C=N/NS(=O)(=O)c2ccc(Cl)cc2)c1,17% (inactive)
5,CCC1CCC(CC)C1=O (stereo not given),3% (inactive)
6,Cc1cc(O)c2c(c1)C(=O)c1c(c(O)cc(O)c1-c1c(O)cc(O)c3c1C(=O)c1cc(C)cc(O)c1C3=O)C2=O,64% (inactive)
7,CCC(=O)Sc1ccccc1C(=O)Nc1ccc(Cl)cc1,47% (inactive)
8,COc1cccc(CC2N(S(=O)(=O)c3ccc(C)cc3)CCC23C(=O)Nc2ccccc23)c1OC (stereo not given),96% (active)
9,Cc1occc1C(=S)Nc1ccc(Cl)c(C(=O)OCC(C)C)c1,71% (active)
10,CCOC(=O)c1ccc([N+](=O)[O-])o1,14% (inactive)
11,Nc1ccc(S(=O)(=O)O)c2cccc(S(=O)(=O)O)c12,0% (inactive)
12,Cn1c2ccccc2c2nnc(N/N=C/c3ccccn3)nc21,98% (active)
13,C#CC(NCCC(C)CC(C)(C)C)C(C)C (stereo not given),-22% (inactive)
14,C/C(=N/Nc1ccccc1)C(=O)O,50% (inactive)
15,CCCCCCCCCCCCCCOC(=O)C(N)Cc1ccc(O)cc1 (stereo not given),98% (active)
16,O=C(Nc1ccc(S(=O)(=O)NC2CCCCC2)cc1)OCc1ccccc1,12% (inactive)
17,NC1CCCCC1N.O=S(=O)([O-])CCCN1CCN(CCO)CC1.O=S(=O)([O-])CCCN1CCN(CCO)CC1.[Pt+4],98% (active)
18,CCCCCCCNc1ccc2c(cc1=O)C(NC(C)=O)CCc1cc(OC)c(OC)c(OC)c1-2 (stereo not given),99% (active)
19,Cc1ccc(NC(=O)c2cc3ccccc3c(N=Nc3cc(S(=O)(=O)O)ccc3O)c2O)c(C)c1,92% (active)
20,O=C(O)/C(Cl)=C(\Cl)C(=O)Nc1cccc(C(F)(F)F)c1,100% (active)
